pAkt inh – blocks phosphorylation of Akt; Neuro2A IGF-stimulated pAkt S473 HTRF, 20 min; hits give low values; activity change, % for hits at 50 µM; 360,000 compounds, 0.32% hits; AID 651550; in the data active = activity change below about -80%; inconclusive = mostly about -51% to -80%; also: % is scaled to controls: 0 for no effect and ±100 for the full control effect
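Neuro2A cells (4,500/well, DMEM with 0.5% FBS) were treated with compound at a single 50 µM final concentration, stimulated with 6 nM IGF for 20 min at 37 °C, and lysed. Phospho-Akt Ser473 was read by HTRF as 665/615 ratio ×10^4.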
Glioma ERSR ind – inducers of ER stress response in human glioma cells; AID 602332; Potency, µM, without a hit: at the top dose activation, usual class: activators; U87-MG GRP78 promoter luciferase reporter, 16 h; 420,000 compounds, 0.02% hits; active = well fitted activation curve with a large enough effect; inconclusive = small, poorly fitted or top-dose-only effect; inactive = no such curve, though single readings can be large or run the other way; also: potency is read from the fitted curve at half-maximal effect; series mostly up to about 76 µM; % of control where 0% means no effect; nearly all actives have a fitted effect of over 35% in size
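ERSR induction read as luciferase luminescence (Bright-Glo, 10 min at room temperature) in stably transfected human U87-MG glioma cells exposed to compounds for 16 h, using GRP78 as sensor.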
hERG WT inh – KCNH2 (human, wildtype) channel inhibition; U2OS, BacMam KCNH2, thallium flux FluxOr; hits give low values; activity change, % at 1.84 µM; 340,000 compounds, 0.37% hits; AID 720551;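 active = maximum activity change below -70%; inconclusive = maximum activity change between -70% and -50%; inactive = maximum activity change above -50%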; also: % is scaled to controls: 0 for no effect and ±100 for the full control effect
Target sequence (Q12809 whole entry, looked up): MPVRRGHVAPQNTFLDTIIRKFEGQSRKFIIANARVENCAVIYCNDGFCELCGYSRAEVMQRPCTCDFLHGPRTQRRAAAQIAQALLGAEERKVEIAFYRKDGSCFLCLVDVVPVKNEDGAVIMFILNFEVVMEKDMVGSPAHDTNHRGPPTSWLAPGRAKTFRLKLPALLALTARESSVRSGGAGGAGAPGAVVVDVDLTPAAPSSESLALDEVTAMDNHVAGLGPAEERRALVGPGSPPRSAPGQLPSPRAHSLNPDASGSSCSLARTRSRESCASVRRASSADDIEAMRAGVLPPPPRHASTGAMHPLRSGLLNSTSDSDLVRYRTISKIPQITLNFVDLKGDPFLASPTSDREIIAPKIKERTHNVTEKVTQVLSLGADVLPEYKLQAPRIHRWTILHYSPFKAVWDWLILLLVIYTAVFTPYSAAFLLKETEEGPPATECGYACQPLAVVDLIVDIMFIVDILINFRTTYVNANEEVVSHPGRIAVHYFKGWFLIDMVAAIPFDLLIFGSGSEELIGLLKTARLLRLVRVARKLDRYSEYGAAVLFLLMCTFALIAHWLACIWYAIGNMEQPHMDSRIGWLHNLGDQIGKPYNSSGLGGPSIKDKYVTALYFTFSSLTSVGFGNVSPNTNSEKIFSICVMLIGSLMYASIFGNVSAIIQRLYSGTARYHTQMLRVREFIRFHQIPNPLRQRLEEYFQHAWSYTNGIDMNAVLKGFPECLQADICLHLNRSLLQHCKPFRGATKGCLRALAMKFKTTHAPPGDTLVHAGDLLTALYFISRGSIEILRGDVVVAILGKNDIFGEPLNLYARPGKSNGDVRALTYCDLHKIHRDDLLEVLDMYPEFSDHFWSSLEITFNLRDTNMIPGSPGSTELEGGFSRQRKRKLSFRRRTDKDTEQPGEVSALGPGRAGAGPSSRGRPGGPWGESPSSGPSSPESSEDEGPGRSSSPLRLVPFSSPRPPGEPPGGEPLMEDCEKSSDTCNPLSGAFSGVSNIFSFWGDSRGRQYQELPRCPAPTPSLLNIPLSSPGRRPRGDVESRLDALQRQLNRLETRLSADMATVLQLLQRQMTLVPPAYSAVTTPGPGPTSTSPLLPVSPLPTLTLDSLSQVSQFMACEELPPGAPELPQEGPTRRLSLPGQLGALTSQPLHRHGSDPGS
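U2OS cells were transduced with wild-type KCNH2 virus (2.03 x 10^8 / mL) for 4 h at room temperature, then cultured overnight at 37 C. Thallium flux was read with FluxOr dye. Rate constants were normalized to DMSO controls.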
gsp antagonist – antagonists of gsp mutant (McCune-Albright syndrome). Potency, µM (titrated, usually from 76.9 µM), for inactives: at the top dose activity change, negative = inhibition, usual class: inhibitors. gsp-mutant cells, cAMP HTRF, 30 min. 340,000 compounds, 0.4% hits; calls by dose curve; cell line not stated here;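 also: intracellular cAMP measured with PDE inhibitor Ro 20-1724 present during compound exposure; potency is read from the fitted curve at half-maximal effect; % is scaled to controls: 0 for no effect and ±100 for the full control effect; nearly all actives have a fitted effect of over 65% in size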
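HTRF cAMP read-out (cAMP-d2 plus anti-cAMP antibody-K in lysis buffer, 30 min RT). Before lysis, cells are exposed to compounds with […] for 30 min at 37C in DPBS containing Ca/Mg, BSA and Tween 20.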
gsp agonist – activates gsp, the McCune-Albright syndrome mutation. gsp mutant cells, cAMP HTRF, 30 min. Potency, µM (series often up to 76.9 µM), for the others: at the highest dose activation (cAMP increase), most hits filed as activators. 340,000 compounds, 0.13% hits. AID 624287; active = well fitted activation curve with a large enough effect; inconclusive = small, poorly fitted or top-dose-only effect, or another doubt; inactive = no such curve, though single readings can be large or run the other way; cell line not stated here;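 also: phosphodiesterase inhibitor Ro 20-1724 added with compounds to block cAMP breakdown; potency is read from the fitted curve at half-maximal effect; nearly all actives have a fitted effect of over 60% in size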
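Cells in DMEM/10% FBS with G418 were pretreated with compounds in DMSO plus […] (300 uM stock) for 30 min at 37C. cAMP was measured by HTRF (cAMP-d2 plus anti-cAMP antibody-K) after 30 min at room temperature.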
KCNH2 3.1 inh – inhibitors of human KCNH2 3.1 potassium channel isoform; U2OS KCNH2 3.1, thallium flux FluxOr; hits give low values; activity change, % (tested at about 1.8 µM); 340,000 compounds, 0.95% hits; AID 720553;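 active = maximum activity change below -70%; inconclusive = maximum activity change from -70% to -50%; inactive = maximum activity change above -50%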;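 also: thallium influx rate constant from kinetic fluorescence after stimulation buffer; % is scaled to controls: 0 for no effect and ±100 for the full control effect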
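We transduce U2OS cells with the mutant 3.1 virus, culture them overnight, load FluxOr with Red40 quencher for 45 min, then add stimulation buffer and read kinetically for 2 min to derive a normalized rate constant.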
The depositor's hits bear a star; i = inactive; ? = inconclusive; . = not tested or not shown; [ ] = dose if it differs, or a comment. The list is not random: actives were taken first. Their share in the collection is about 1.6%.

SMILES	pAkt inh	Glioma ERSR ind	hERG WT inh	gsp antagonist	gsp agonist	KCNH2 3.1 inh
CCN(CC)CCCNc1ccc2ncn3c4ccc(O)cc4c(=O)c1c23	i	-5%	3	?	11µM*	19
O=C(COC(=O)CC1SC(N2CCCC2)=NC1=O)Nc1c(F)c(F)c(F)c(F)c1F (stereo not given)	i	-3%	-5	5%	-15%	-74*
Cc1ncc2c(c1CNC(=O)c1cncs1)CCN(C(=O)c1ccc(C(F)(F)F)cc1)C2	.	-6%	.	.	.	.
O=C(CCS(=O)(=O)c1ccc(Cl)cc1)NCCN1C(=O)S/C(=C\c2ccccc2F)C1=O	i	8%	-3	50µM*	-2%	7
COc1ccc(OC)c(-n2nnnc2SCC(=O)Nc2ccc3c(c2)OCCO3)c1	i	-2%	16	15%	11µM*	-6
CC(C)Oc1ccc(-c2nc(-c3cccnc3)no2)cc1	.	-7%	.	.	.	.
CN(c1cccc(NC(=O)c2ccc(Cl)c(S(=O)(=O)Nc3ccccc3)c2)c1)S(C)(=O)=O	i	5%	-2	8.9µM*	-12%	-13
CCc1cc2c(=O)n(Cc3ccco3)c(SCC(=O)NC3CCS(=O)(=O)C3)nc2s1 (stereo not given)	i	-2%	0	-18%	-49%	-48
CC(C(=O)NC1CC1)c1ncc(C(F)(F)F)cc1Cl (stereo not given)	i	-2%	3	20%	5%[15.4 µM]	5
O=[N+]([O-])c1cccc(-c2nnc(C3CC3)o2)c1	i	-4%	-16	-1%	7%[15.4 µM]	-3
COCC(=O)Nc1cc(C(=O)N2CCN(c3ccccc3)C(=O)C2)cc2nc(-c3ccccc3)n(C)c12	.	-4%	.	.	.	.
O=C(NCC1(N2CCOCC2)CCCC1)c1cnn(-c2nccc(-c3ccco3)n2)c1C1CC1	.	-5%	.	.	.	.
O=C(CCNc1cccc(Cl)c1)c1cccs1	i	4%	-1	-19%	1%	-70*
CCCN1CCN(C(=O)c2ccccc2-c2nc3ccccc3s2)CC1	i	0%	19	11µM*	-9%[15.4 µM]	10
CC1CCCC(C)N1C(=O)Cn1nnc(-c2ccccc2)n1 (stereo not given)	i	0%	-12	4%	16µM*	12
C=CCc1ccc(OCC(O)CN2CCN(Cc3ccc(Cl)cc3)CC2)c(OC)c1 (stereo not given)	i	-8%	-50	-7%	7%	-83*
NC(=O)c1ccc(Cc2ncc(C(F)(F)F)cc2Cl)s1	-106%*	-2%	-13	3%	-20%	-22
COc1ccc(/C=N/NC(=O)c2ccc(F)cc2)cc1CN1CCc2cc(OC)c(OC)cc2C1C (stereo not given)	i	0%	-91*	-21%	6%	-88*
O=C(NCc1nnc2c(C(F)(F)F)cc(Cl)cn12)c1ccc(Br)o1	i	-2%	1	14%	13µM*	0
O=C(NCc1nnc2n1CCN(C(=O)c1cccc(Cl)c1)CC2)C1CC1	.	-2%	.	.	.	.
CCOc1ccc(CCNC(=O)c2cccs2)cc1OCC	i	-5%	1	2%	-55%	-86*
COc1cc(C2C(C#N)=C(N)Oc3c2ccc2ccccc32)ccc1OCC(=O)Nc1ccccc1C (stereo not given)	-104%*	-6%	3	-8%	-13%	4
Cc1cccc([C@@H]2[C@@H]3C(=O)N(Cc4ccccc4)C(=O)[C@@H]3[C@]3(Cc4ccccc4)C(=O)N(c4cccc(Cl)c4)C(=O)N23)c1	i	-4%	-13	0%	.	14
Cc1c(NC(=O)c2ccc(F)c(S(=O)(=O)N3CCOCC3)c2)c(=O)n(-c2ccccc2)n1C	-106%*	0%	-2	12%	9%	42
Cc1cccc(S(=O)(=O)Nc2ccc3c(c2)OCCO3)c1	i	-5%	.	10%	-14%	-16
SMILES	pAkt inh	Glioma ERSR ind	hERG WT inh	gsp antagonist	gsp agonist	KCNH2 3.1 inh
O=C1N/C(=N/NC(=O)c2cccc3ccccc23)S/C1=C\c1ccccc1OCc1ccccc1	i	-8%	-1	28µM*	?	15
Fc1ccc(NC(=S)NCc2ccc3c(c2)OCO3)cc1	i	3%	2	8%	-7%	-71*
CC(=O)c1ccc(N2CCN(c3ccccc3O)CC2)c([N+](=O)[O-])c1	i	-2%	9	32µM*	16%[15.4 µM]	6
COc1cnn(-c2cccc(C(F)(F)F)c2)c(=O)c1Cl	i	4%	6	0%	8%[15.4 µM]	-7
CCCCc1ccc(NC(=O)C(=O)NCCN2CCN(Cc3ccc([N+](=O)[O-])cc3)CC2)cc1	i	-5%	-245*	7%	15%	-169*
Cc1nn(-c2cccc(Cl)c2)c2c1C(c1cccnc1)C(C#N)=C(N)O2 (stereo not given)	i	-1%	2	-6%	?	-8
Cc1cccc([C@@H]2[C@@H]3C(=O)N(Cc4ccccc4)C(=O)[C@@H]3[C@]3(C)C(=O)N(c4cccc(Cl)c4)C(=O)N23)c1	i	-6%	-2	-9%	?	-74*
COc1cccc(CN2CCC(C(=O)Nc3ccc(-c4cccc(C)c4)cc3)CC2)c1O	i	-4%	-8	-1%	-26%	-95*
Cc1ccc(C(=O)Nc2nc(-c3ccccn3)cs2)o1	i	4%	-5	-13%	-1%	-5
Cc1ccc2cc(CN(c3ccccc3C)S(=O)(=O)c3ccccc3)c(=O)[nH]c2c1	i	1%	5	-16%	-37%	-2
COc1cc2nc(N(CCCN(C)C)C(=O)c3ccc(C(=O)c4ccccc4)cc3)sc2cc1OC	i	0%	27	-8%	?	15
CN(CCC(=O)Nc1ccc(Cl)cc1)Cc1ccccc1	i	-1%	28	14%	-19%	-76*
Cc1c(C(=O)N2CCN(c3ccc([N+](=O)[O-])cc3)CC2)oc2ccccc12	i	-2%	-18	?	9%	-73*
CC(=O)Nc1ccc(OC(=O)c2cccs2)cc1	i	-1%	-7	0%	-24%	-93*
O=C(Oc1ccc(N2C(=O)CCC2=O)cc1)c1ccccc1Cl	i	-11%	-4	1%	16%	-20
Cc1ccc(-c2nnc3ccc(SCC(=O)NCc4ccco4)nn23)cc1	?	-5%	-14	0%	34%	0
COc1cc(/C=C/c2ccc3c(Br)cc(Br)c(O)c3n2)ccc1O	i	28µM*	12	-8%	22%	-5
COc1cc(C2Nc3ccccc3C(=O)N2Cc2ccco2)ccc1O (stereo not given)	.	-1%	.	.	.	.
c1ccc(Cn2c(-c3ccccc3)nc3nc4ccccc4nc32)cc1	i	2%	10	-17%	27%	-12

Source: PubChem BioAssay (National Center for Advancing Translational Sciences (NCATS))
